“And” between values parts separate entries of the source, which are not always exact repeats. Equal entries are not always repeated.
Legend:
Details in all cases: concentration: 10 µM; 24 h
TDF [1] = assay: H1.0 immunofluorescence intensity relative to DMSO (% of DMSO); higher = stronger H1.0 induction, active = 120 or more
How it was run: (§1)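 Treatment: HCC1569 and TDF cells, 800 per well in 384-well plates with RPMI and 10% FBS, were given compounds at 10 µM for 24 h at 37 °C, in triplicate. Readout: after 3.7% formaldehyde fixation, cells were stained with a rabbit anti-H1.0 antibody, an AlexaFluor 647 secondary and DAPI. Reported values are H1.0 nuclear intensity or cell number as percent of the plate control, taken as the median of replicates, with positional smoothing for HCC1569.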

HCC1569 [2] = assay: H1.0 immunofluorescence intensity relative to DMSO (% of DMSO); higher = stronger H1.0 induction, active = 140 or more
How it was run: as §1

HCC1569 [3] = assay: cell number relative to DMSO (% of DMSO); higher = more cells (less growth inhibition / toxicity)
How it was run: as §1

TDF [4] = assay: as above
How it was run: as §1
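Wherever H1.0 immunofluorescence intensity relative to DMSO is given: TDF is a line of transformed human dermal fibroblasts of mesenchymal origin.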
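Wherever cell number relative to DMSO is given: TDF denotes transformed human dermal fibroblasts of mesenchymal origin.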

CC1(C)C(C(=O)O)N2C(=O)CC2S1(=O)=O (stereo unspecified) [Sulbactam]
H1.0 immunofluorescence intensity (TDF [1]): 95.9 (inactive)
H1.0 immunofluorescence intensity (HCC1569 [2]): 108 (inactive)

CC(C(=O)O)c1cccc(C(=O)c2ccccc2)c1 (stereo unspecified) [Ketoprofen]
H1.0 immunofluorescence intensity (TDF [1]): 88.8 (inactive)
H1.0 immunofluorescence intensity (HCC1569 [2]): 101 (inactive)

O=C(c1ccc(Nc2nccc(-c3cc4ccccc4s3)n2)cc1)N1CCC(N2CCCC2)CC1
cell number (HCC1569 [3]): 61.6
cell number (TDF [4]): 3.45
H1.0 immunofluorescence intensity (HCC1569 [2]): 174 (active)

C[n+]1cc2c3c(ccc2c2ccc4cc5c(cc4c21)OCO5)OCO3.[Cl-] [Sanguinarine chloride]
cell number (HCC1569 [3]): 15.1
cell number (TDF [4]): 0.53
H1.0 immunofluorescence intensity (HCC1569 [2]): 178 (active)

Cc1[nH]nc2ccc(-c3cncc(OCC(N)Cc4ccccc4)c3)cc12 (stereo unspecified)
cell number (HCC1569 [3]): 58.8
cell number (TDF [4]): 2.19
H1.0 immunofluorescence intensity (HCC1569 [2]): 92 (inactive)

CCN(CC)CCCC(C)Nc1cc(/C=C/c2ccccc2Cl)nc2cc(Cl)ccc12 (stereo unspecified)
cell number (HCC1569 [3]): 6.31
cell number (TDF [4]): 1.01
H1.0 immunofluorescence intensity (HCC1569 [2]): 102 (inactive)

O=C(NC1=CNNC1=C1N=c2ccc(CN3CCOCC3)cc2=N1)NC1CC1
cell number (HCC1569 [3]): 23.5
cell number (TDF [4]): 2.95
H1.0 immunofluorescence intensity (HCC1569 [2]): 58.9 (inactive)

CCN(CC)CCNC(=O)c1c(C)[nH]c(C=C2C(=O)Nc3ccc(Cl)cc32)c1C
cell number (HCC1569 [3]): 22.9
cell number (TDF [4]): 1.9
H1.0 immunofluorescence intensity (HCC1569 [2]): 213 (active)

CCCCCC=CCC=CCC=CCC=CCCCC(=O)C(F)(F)F
cell number (HCC1569 [3]): 104
cell number (TDF [4]): 96.7
H1.0 immunofluorescence intensity (TDF [1]): 95.3 (inactive)
H1.0 immunofluorescence intensity (HCC1569 [2]): 95.1 (inactive)

COc1ccc(CCN(C)CCCC(C#N)(c2ccc(OC)c(OC)c2)C(C)C)cc1OC.Cl (racemic)
H1.0 immunofluorescence intensity (TDF [1]): 99.2 (inactive)
H1.0 immunofluorescence intensity (HCC1569 [2]): 95.5 (inactive)

Cc1cc(Nc2ccc(NC(=O)c3ccc(Nc4ccnc5ccccc45)cc3)cc2)nc(N)n1
cell number (HCC1569 [3]): 13.5
cell number (TDF [4]): 0.96
H1.0 immunofluorescence intensity (HCC1569 [2]): 83.8 (inactive)

CCCCCCCCCCCCCCCCCCOCC(COP(=O)([O-])OCC[N+](C)(C)C)OC (stereo unspecified)
cell number (HCC1569 [3]): 51.3 and 99.9
H1.0 immunofluorescence intensity (TDF [1]): 225 (active) and 85.1 (inactive)
H1.0 immunofluorescence intensity (HCC1569 [2]): 162 (active) and 103 (inactive)

COc1ccc(Cn2cc(C(=O)O)c(=O)c3ccccc32)cc1
H1.0 immunofluorescence intensity (TDF [1]): 98.8 (inactive)
H1.0 immunofluorescence intensity (HCC1569 [2]): 116 (inactive)

Cc1ccc([N+](=O)[O-])cc1S(=O)(=O)N(C)N=Cc1cnc2ccc(Br)cn12.Cl.O.O [PI 3-Ka Inhibitor VIII]
cell number (HCC1569 [3]): 45.7
cell number (TDF [4]): 4.97
H1.0 immunofluorescence intensity (HCC1569 [2]): 125 (inactive)

N#Cc1ccc2c(c1)CCN(CCC1CCC(NC(=O)c3ccnc4ccccc34)CC1)C2 (stereo unspecified)
H1.0 immunofluorescence intensity (TDF [1]): 90.6 (inactive)
H1.0 immunofluorescence intensity (HCC1569 [2]): 158 (active)

— the supplement of paper PMC7156485
